TIM10 inh: TIM10 yeast growth inhibition. S. cerevisiae TIM10 strain growth, BacTiter-Glo luminescence, 24 h. inhibition, % at 10 µM. actives 1.4% (n = 330,000). AID 463195;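 active means inhibition of 40% or more at the single tested concentration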;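 further: wild-type TIM10 isogenic control strain grown at permissive 25 °C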
tim23-1 inh: inhibits growth of tim23-1 mutant yeast; actives 1.3% (n = 330,000); inhibition, % at 20 µM; S. cerevisiae tim23-1 growth, BacTiter-Glo luminescence, 24 h;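 active means growth inhibition of the mutant yeast at or above 50%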;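 further: temperature-sensitive mutant grown at 25 °C; plate controls were DMSO-treated mutant yeast for no effect and medium wells lacking yeast for full effect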
SKKanGAS inh: blocks kanamycin growth of S. pyogenes SKKanGAS strain; AID 1662; actives 1.3% (n = 300,000); BacTiter-Glo, 6 h; inhibition, % at 7.5 µM;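 active means mean replicate score, as percent of positive control median, at least 50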;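 further: strain carries kanamycin resistance gene driven by streptokinase promoter and grows in 40 µg/ml kanamycin; loss of luminescence reflects streptokinase promoter inhibition or plain growth inhibition; 0% = median of DMSO wells and 100% = positive control at its reference dose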
NLRP3 yeast inh: inhibitors of NALP3 inflammasome in yeast; inhibition, % at 10 µM; actives 0.39% (n = 330,000); Yeast reconstituted NLRP3/ASC/caspase-1, beta-gal luminescence, 24 h;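 active means inhibition of 50% or more; inactive means inhibition below 50%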;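 further: plate controls were induced DMSO wells for no effect and uninduced yeast grown without galactose for full effect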
tim10-1 inh: tim10-1 yeast growth inhibition | S. cerevisiae tim10-1 ts strain growth, BacTiter-Glo, 24 h | inhibition, % at 20 µM | actives 2.2% (n = 330,000);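 active means inhibition of at least 40%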;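 further: mutant grown at 25 °C; 0% = DMSO wells with yeast and 100% = wells holding no yeast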
* marks the source's active call; other numbers are inactive results. Compounds with a hit are over-represented: about 4.6% of the library has one in this group of screens.

How did CCC(=O)Nc1ccc(OCc2nnc3c4ccccc4c(C)nn23)cc1 do in these assays?
TIM10 inh: -18.3; tim23-1 inh: 20.0; SKKanGAS inh: 4.9; NLRP3 yeast inh: -1.6; tim10-1 inh: 25.5

What do the screens show for `COc1ccc(CCNC(=O)C2CCC(=O)N(CC3CCCCC3)C2)cc1` (configuration not stated)?
TIM10 inh: 0.1; tim23-1 inh: 12.6; SKKanGAS inh: 4.6; NLRP3 yeast inh: 5.0; tim10-1 inh: 24.8

How did COc1ccc(NC(=S)N(C)CC2COc3ccccc3O2)cc1 (configuration not stated) do in these assays?
TIM10 inh: 19.7; tim23-1 inh: 28.7; SKKanGAS inh: -3.7; NLRP3 yeast inh: 15.1; tim10-1 inh: 23.2

What do the screens show for `CC(OC(=O)c1ccc2c(c1)S(=O)(=O)c1ccccc1C2=O)C(N)=O` (configuration not stated)?
TIM10 inh: 12.4; tim23-1 inh: 13.4; SKKanGAS inh: 3.4; NLRP3 yeast inh: 4.3; tim10-1 inh: 19.2

Results for NS(=O)(=O)c1cccc(NC(=O)COC(=O)c2cc(-c3ccc(Cl)cc3)nc3ccccc23)c1 ?
TIM10 inh: 29.5; tim23-1 inh: 5.4; SKKanGAS inh: 91.2*; NLRP3 yeast inh: -1.5; tim10-1 inh: 16.3

How did O=C(Nc1nnc(C2=COCCO2)o1)c1cccc([N+](=O)[O-])c1 do in these assays?
TIM10 inh: 12.2; tim23-1 inh: -3.0; SKKanGAS inh: 0.8; NLRP3 yeast inh: 7.3; tim10-1 inh: -15.1

How did Cc1cc(C)c2c(n1)sc1c(=O)n(CC(=O)c3ccccc3)cnc12 do in these assays?
TIM10 inh: -5.0; tim23-1 inh: 15.4; SKKanGAS inh: 93.1*; NLRP3 yeast inh: 18.6; tim10-1 inh: -3.4

What do the screens show for `CC(C)(C)n1nnnc1C(c1ccc(Cl)cc1)N1CCCc2ccccc21` (configuration not stated)?
TIM10 inh: 28.2; tim23-1 inh: 45.2; SKKanGAS inh: 11.9; NLRP3 yeast inh: 10.1; tim10-1 inh: 37.4

What do the screens show for `COc1cc(C(=O)NCc2nnc(SCC(=O)NCc3ccco3)o2)cc(OC)c1OC`?
TIM10 inh: -4.3; tim23-1 inh: -3.0; SKKanGAS inh: -10.6; NLRP3 yeast inh: 10.2; tim10-1 inh: 1.7

What do the screens show for `Cc1cc(C)n(-c2nc(SCC(=O)O)c3c4c(sc3n2)CCCC4)n1`?
TIM10 inh: 5.7; tim23-1 inh: 6.4; SKKanGAS inh: 57.4*; NLRP3 yeast inh: 6.0; tim10-1 inh: 10.3

What do the screens show for `CCc1cc(=O)oc2cc(C)cc(OCC(=O)N3CCC(C(=O)NC(C)C)(c4ccccc4)CC3)c12`?
TIM10 inh: 10.1; tim23-1 inh: 21.9; SKKanGAS inh: 7.4; NLRP3 yeast inh: 7.6; tim10-1 inh: 18.2

Results for CCCCN(CCCC)S(=O)(=O)c1ccc(C(=O)Nc2nnc(CSC)o2)cc1 ?
TIM10 inh: 7.2; tim23-1 inh: 18.0; SKKanGAS inh: 105.8*; NLRP3 yeast inh: 10.4; tim10-1 inh: 38.1

Results for O=C(O)Cn1c(O)c(C2=c3ccccc3=NC2=O)sc1=O ?
TIM10 inh: -12.3; tim23-1 inh: 6.2; SKKanGAS inh: 0.3; NLRP3 yeast inh: 10.3; tim10-1 inh: 12.0

Results for CCCCN(CC)S(=O)(=O)c1ccc(C(=O)Nc2nnc(-c3ccccc3Cl)o2)cc1 ?
TIM10 inh: 35.6; tim23-1 inh: 0.5; SKKanGAS inh: 99.1*; NLRP3 yeast inh: -2.4; tim10-1 inh: 21.2

What do the screens show for `COc1ccc(S(=O)(=O)NCC(c2ccc(F)cc2)N2CCN(C)CC2)cc1` (configuration not stated)?
TIM10 inh: -5.0; tim23-1 inh: 14.9; SKKanGAS inh: 50.1*; NLRP3 yeast inh: 11.4; tim10-1 inh: 5.9

Results for NS(=O)(=O)c1cccc(NC(=O)COC(=O)/C=C/c2nc3ccccc3s2)c1 ?
TIM10 inh: -8.3; tim23-1 inh: 8.1; NLRP3 yeast inh: 9.6; tim10-1 inh: -1.0

What do the screens show for `Cc1ccc(S[C@@H](CCN2CC[C@H](C(C)(C)C)CCC2=O)c2ccccc2)cc1`?
TIM10 inh: 0.5; tim23-1 inh: 7.6; SKKanGAS inh: 75.8*; NLRP3 yeast inh: -10.1; tim10-1 inh: 24.2

Results for CS(=O)(=O)c1ccc2nc(NC(=O)c3ccc(NS(=O)(=O)c4ccc(F)c(F)c4)cc3)sc2c1 ?
TIM10 inh: 22.0; tim23-1 inh: -1.2; SKKanGAS inh: 85.0*; NLRP3 yeast inh: 1.0; tim10-1 inh: 5.1

What do the screens show for `COc1ccc(NC(=O)CCCN2C(=O)C3CC=CCC3C2=O)cc1` (configuration not stated)?
TIM10 inh: 10.4; tim23-1 inh: -5.6; SKKanGAS inh: -6.8; NLRP3 yeast inh: 16.1; tim10-1 inh: -3.9

Results for CCN(CC)CCSc1nc2ccccc2n1Cc1ccccc1 ?
TIM10 inh: 6.0; tim23-1 inh: 14.2; SKKanGAS inh: 5.1; NLRP3 yeast inh: 24.0; tim10-1 inh: 19.9

Results for COc1cc2c(cc1NC(=O)COc1ccccc1OC)oc1ccccc12 ?
TIM10 inh: -10.2; tim23-1 inh: -8.2; SKKanGAS inh: 0.6; NLRP3 yeast inh: 1.8; tim10-1 inh: 18.6

Results for O=C(CN1C(=O)CSc2ncccc21)Nc1ccccc1F ?
TIM10 inh: 2.6; tim23-1 inh: -1.4; SKKanGAS inh: -2.3; NLRP3 yeast inh: 10.5; tim10-1 inh: 2.4

What do the screens show for `Cc1cccc(/C=C2/S/C(=N/N=C3\CC4CCC3(C)C4(C)C)NC2=O)c1` (configuration not stated)?
TIM10 inh: 16.2; tim23-1 inh: 14.5; SKKanGAS inh: 125.1*; NLRP3 yeast inh: 9.6; tim10-1 inh: 14.3

Results for CCCCC(=O)NC(=S)NNC(=O)c1ccc(Cl)cc1Cl ?
SKKanGAS inh: 90.3*

What do the screens show for `Cn1c(=O)c2c(SCC(=O)N3CCOCC3)nc(-c3ccccc3F)nc2n(C)c1=O`?
TIM10 inh: -7.9; tim23-1 inh: 10.6; SKKanGAS inh: 60.6*; NLRP3 yeast inh: 14.4; tim10-1 inh: 7.3

What do the screens show for `CC(/C=C1\SC(=S)N(CCCC(=O)Nc2ccc(C(=O)O)cc2)C1=O)=C\c1ccccc1`?
TIM10 inh: 14.9; tim23-1 inh: 19.3; SKKanGAS inh: 120.6*; NLRP3 yeast inh: 11.1; tim10-1 inh: 18.5

What do the screens show for `O=[N+]([O-])c1ccc(COc2ccc(-c3[nH]ncc3-c3ccc(Cl)cc3)c(O)c2)cc1`?
TIM10 inh: -1.0; tim23-1 inh: -10.9; SKKanGAS inh: 94.8*; NLRP3 yeast inh: -6.6; tim10-1 inh: 7.8

Results for CCCCCCCCCCCC1=C(O)C(=O)C=C(O)C1=O ?
SKKanGAS inh: 101.9*

How did O=C(N/N=C/c1ccc2cccc(OCc3ccccc3)c2n1)c1ccc(Cl)cc1 do in these assays?
TIM10 inh: 17.2; tim23-1 inh: 0.1; SKKanGAS inh: 11.7; NLRP3 yeast inh: 21.7; tim10-1 inh: 9.2

What do the screens show for `COc1ccc(Nc2nc(Nc3ccc(OC)cc3)nc(-n3[nH]c(=O)c(C)c3C)n2)cc1`?
TIM10 inh: 8.3; tim23-1 inh: 16.8; SKKanGAS inh: 87.1*; NLRP3 yeast inh: 7.9; tim10-1 inh: 25.9

How did COc1ccc(CN(C)S(=O)(=O)c2nnc(NC(=O)c3cccc(F)c3)s2)cc1OC do in these assays?
TIM10 inh: 9.7; tim23-1 inh: 20.9; SKKanGAS inh: 60.2*; NLRP3 yeast inh: 8.5; tim10-1 inh: 15.1
